ALOX12 inh: blocks human arachidonate 12S-lipoxygenase; P18054; purified 12hLO, xylenol orange hydroperoxide absorbance; 580,000 tested, 1.1% active; Potency, µM (series often up to 108 µM), without a hit: top-dose activity change, negative = inhibition, usual class: inhibitors; AID 1671190; also: potency is read from the fitted curve at half-maximal effect; % is scaled to controls: 0 for no effect and ±100 for the full control effect
Target sequence (P18054 whole entry, looked up): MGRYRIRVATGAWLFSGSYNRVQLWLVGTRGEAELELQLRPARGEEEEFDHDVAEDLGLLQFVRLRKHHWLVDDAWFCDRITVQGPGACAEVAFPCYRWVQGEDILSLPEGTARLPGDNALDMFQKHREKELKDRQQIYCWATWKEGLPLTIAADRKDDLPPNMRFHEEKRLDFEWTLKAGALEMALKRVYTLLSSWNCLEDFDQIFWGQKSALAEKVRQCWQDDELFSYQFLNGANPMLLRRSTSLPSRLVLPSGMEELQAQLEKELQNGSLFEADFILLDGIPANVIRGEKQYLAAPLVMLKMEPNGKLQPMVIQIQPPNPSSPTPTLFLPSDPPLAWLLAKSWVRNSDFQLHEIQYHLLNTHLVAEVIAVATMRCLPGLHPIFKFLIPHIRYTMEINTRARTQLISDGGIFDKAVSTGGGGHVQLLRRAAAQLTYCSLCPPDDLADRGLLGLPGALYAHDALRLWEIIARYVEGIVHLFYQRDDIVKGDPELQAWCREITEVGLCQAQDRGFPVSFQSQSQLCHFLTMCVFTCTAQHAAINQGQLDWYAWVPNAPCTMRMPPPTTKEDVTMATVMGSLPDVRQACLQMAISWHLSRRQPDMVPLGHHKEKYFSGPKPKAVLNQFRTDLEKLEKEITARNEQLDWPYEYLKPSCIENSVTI
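Purified human 12hLO at 150 nM in 25 mM Hepes, 0.01% Triton X-100, pH 7.0, preincubated 15 min at room temperature with compound. Reaction started with 40 uM arachidonic acid, 30 min at room temperature. Hydroperoxide measured by Fe-xylenol orange, 573/405 nm absorbance ratio.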
PI5P4Ka inh: inhibitors of human PI5P4K alpha; PI5P4Kalpha enzyme, ADP-Glo luminescence, 60 min; active compounds read low; P48426; AID 652105; 330,000 tested, 1.2% active; max response, %; active = max response of -50% or lower; inconclusive = between -30% and -50%; inactive = -30% or higher; also: value at the top dose of about 77 µM; % is scaled to controls: 0 for no effect and ±100 for the full control effect
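ADP-Glo luminescence end-point read after a 60 min room-temperature kinase reaction of PI5P4Kalpha plus substrate, initiated with ATP at 5 microM final. Buffer: 0.038 M HEPES pH 7.4, EGTA, 0.1% CHAPS, 5% DMSO.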
Pol iota inh: blocks human DNA polymerase iota activity; 390,000 tested, 1% active; Potency, µM (highest dose often 115 µM), for inactives: at the highest dose activity, negative = inhibition, usual class: inhibitors; Q9UNA4; Pol iota fluorescent replication assay, 10 min; also: potency is read from the fitted curve at half-maximal effect
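Fluorescent replication assay read twice, at 0 min and 10 min after adding 50 nM (final) substrate. Enzyme (10 nM) and compounds were first incubated 15 min at room temperature; enzyme-free buffer wells were negative controls.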
POLK inh: inhibitors of human DNA polymerase kappa; Q9UBT6; Potency, µM (titrated, usually from 107 µM), without a hit: at the highest dose activity, negative = inhibition, usual class: inhibitors; 400,000 tested, 0.53% active; purified Pol kappa, fluorescent DNA synthesis assay, 10 min; AID 588579; also: potency is read from the fitted curve at half-maximal effect; % is scaled to controls: 0 for no effect and ±100 for the full control effect
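50 nM final substrate added after 15 min RT preincubation of 10 nM Pol kappa with compound; fluorescence read at 0 and 10 min.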
Pol beta inh: inhibitors of human DNA polymerase beta; P06746; Pol beta primer extension/strand displacement, fluorescence kinetic; Potency, µM (highest dose often 114 µM), for the others: at the top dose activity change, negative = inhibition, usual class: inhibitors; 340,000 tested, 1.3% active; AID 485314; also: potency is read from the fitted curve at half-maximal effect; % is scaled to controls: 0 for no effect and ±100 for the full control effect
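Curves were derived by four-parameter Hill fits of normalized qHTS data. The kinetic fluorescent primer-extension read was taken at 0 and 10 min after 50 nM substrate, following a 15 min room-temperature preincubation of 10 nM enzyme with compounds.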
POLH inh: inhibitors of human DNA polymerase eta. 390,000 tested, 1.2% active. Potency, µM (series often up to 114 µM), inactives show top-dose activity change, negative = inhibition, most hits filed as inhibitors. AID 588591. recombinant Pol eta, fluorescent DNA replication assay; also: potency is read from the fitted curve at half-maximal effect; % is scaled to controls: 0 for no effect and ±100 for the full control effect
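Fluorescent replication assay: 50 nM final substrate added after a 15 min room-temperature compound preincubation with 10 nM enzyme. Signal taken at 0 min and again at 10 min.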
Active calls of the source: *; [ ] = another dose, or the depositor's remark. In the library only some 2.9% were active in any assay of this set; here they are far more common. Unless noted, calls follow the shape of the dose curve; as a rule, active = well fitted inhibition curve with a large enough effect; inconclusive = small, poorly fitted or top-dose-only effect, or another doubt; inactive = no such curve, though single readings can be large or run the other way.

Results for O=C(/C=C/c1c[nH]c2ccccc12)c1c(O)n(CCc2ccccc2)c(=O)[nH]c1=O ?
ALOX12 inh: -3.5%; PI5P4Ka inh: -56.1*; Pol iota inh: 9.7%; POLK inh: -10.7%; Pol beta inh: 2.6%; POLH inh: -11.5%

How did Cc1ccc(NC(=O)N(Cc2ccc3c(c2)OCO3)C2CCN(Cc3ccccc3)CC2)cc1Cl do in these assays?
ALOX12 inh: 44.7µM*; Pol iota inh: -3.9%; POLK inh: -2.2%; Pol beta inh: 2.3%; POLH inh: -10.8%

What do the screens show for `CCOC(=O)c1c(C)n(C2CCCC2)c2ccc(O)cc12`?
ALOX12 inh: 9.1%

How did O=C(CSC(c1ccccc1)c1ccccc1)Nc1ccc2c(c1)OCCCO2 do in these assays?
ALOX12 inh: -26.5%

How did Cc1ccc(S(=O)(=O)N(CC(=O)N/N=C\c2cccs2)c2cccc3cccnc23)cc1 do in these assays?
ALOX12 inh: 4.6%; PI5P4Ka inh: -23.5; Pol iota inh: inconclusive; POLK inh: -10.2%; Pol beta inh: 39.8µM*; POLH inh: inconclusive

What do the screens show for `COc1ccccc1C1SCC(=O)Nc2c1c(C)nn2C` (stereo not drawn)?
ALOX12 inh: 13.8%

How did C/C(=N\NC(=O)c1ccccc1O)c1c(O)n(Cc2ccccc2)c(=O)[nH]c1=O do in these assays?
ALOX12 inh: 0.0%; PI5P4Ka inh: -70.8*; Pol iota inh: -9.8%; POLK inh: -5.3%; Pol beta inh: 20.8%; POLH inh: -24.7%

What do the screens show for `O=C1NC(=O)C(=Cc2ccc(-c3ccc(F)cc3O)o2)C(=O)N1`?
ALOX12 inh: inconclusive; PI5P4Ka inh: -87.3*; Pol iota inh: inconclusive; POLK inh: -9.3%; Pol beta inh: -2.2%; POLH inh: 70.8µM*

Results for O=C1NC(=O)C(=Cc2ccc(-c3ccc(S(=O)(=O)N4CCOCC4)cc3)o2)C(=O)N1 ?
ALOX12 inh: 0.0%; PI5P4Ka inh: inconclusive; Pol iota inh: 25.1µM*; POLK inh: 0.4%; Pol beta inh: 19.7%; POLH inh: -13.7%

What do the screens show for `Cc1ccc(N2C(=O)NC(=O)/C(=C/c3ccc(OC(=O)c4cccs4)cc3)C2=O)cc1`?
ALOX12 inh: 44.7µM*; Pol iota inh: -15.2%; POLK inh: -5.1%; Pol beta inh: 21.4%; POLH inh: -7.7%

How did N[C@H]1[C@H](O)[C@@H](N2CCCCC2)[C@@H]2OC[C@H]1O2 do in these assays?
ALOX12 inh: 22.4%[176 µM]

What do the screens show for `Cc1ccccc1-n1c(O)c(/C=N/NC(=O)c2ccccc2O)c(=O)[nH]c1=S`?
ALOX12 inh: inconclusive; PI5P4Ka inh: -68.9*; Pol iota inh: inconclusive; POLK inh: -24.8%; Pol beta inh: 11.0%; POLH inh: -18.5%

How did c1cnc2nc(C3CCCNC3)[nH]c2c1 (stereo not drawn) do in these assays?
ALOX12 inh: 25.1%[176 µM]

Results for CCOCC(=O)N1CCC2(CC1)c1nccn1-c1ccccc1CN2C ?
ALOX12 inh: 49.9%

What do the screens show for `O=C([C@H]1CN2CC[C@H]1C[C@@H]2Cn1cc(CO)nn1)N1CCCC1`?
ALOX12 inh: 8.8%[176 µM]

How did C=C1C(=O)OC2CC(C)C3C=CC(=O)C3(C)C(O)C12 (stereo not drawn) do in these assays?
PI5P4Ka inh: 2.8; Pol iota inh: inconclusive; POLK inh: -4.1%; POLH inh: inconclusive

How did Cn1nc(-c2ccccc2)nc2c(=O)n(C)c(=O)nc1-2 do in these assays?
Pol iota inh: -91.7%; POLK inh: -15.1%

Results for CN1C(=O)C(=Cc2cn(CC#N)c3ccccc23)C(=O)N(C)C1=O ?
ALOX12 inh: -18.5%; PI5P4Ka inh: inconclusive; Pol iota inh: inconclusive; POLK inh: -4.0%; Pol beta inh: inconclusive; POLH inh: inconclusive

Results for CCCCn1c(O)c(C(C)=NCCc2c[nH]c3ccccc23)c(=O)[nH]c1=O ?
ALOX12 inh: -71.9%; PI5P4Ka inh: -15.9; Pol iota inh: 30.1%; POLK inh: 8.1%; Pol beta inh: 18.1%; POLH inh: -9.0%

How did C=C[C@H]1CN2CC[C@H]1C[C@@H]2CNS(=O)(=O)c1cccc(C#N)c1 do in these assays?
ALOX12 inh: 0.5%[176 µM]

Results for CN1C(=O)C(=Cc2coc3ccccc3c2=O)C(=O)N(C)C1=O ?
ALOX12 inh: inconclusive; PI5P4Ka inh: -72.9*; Pol iota inh: -6.6%; POLK inh: -3.2%; Pol beta inh: 3.2%; POLH inh: -0.8%

Results for O=C(N/N=C/c1c(O)n(C2CC2)c(=S)[nH]c1=O)c1ccccc1O ?
ALOX12 inh: inconclusive; PI5P4Ka inh: -58.5*; Pol iota inh: 102.3%; POLK inh: -21.8%; Pol beta inh: 16.0%; POLH inh: 1.5%

What do the screens show for `Cc1ccccc1[N+](=O)[O-]`?
ALOX12 inh: -14.3%; PI5P4Ka inh: 1.7; Pol iota inh: 14.9%; POLK inh: 9.7%; POLH inh: -10.6%

How did C=CCN1C(=O)/C(=C\c2ccc(N3CCOCC3)o2)C(=O)NC1=S do in these assays?
ALOX12 inh: inconclusive; PI5P4Ka inh: -12.9; Pol iota inh: inconclusive; POLK inh: -11.1%; Pol beta inh: -2.5%; POLH inh: 28.2µM*

How did COC(=O)C1=C(c2ccc3ccccc3c2)C[C@@H]2CC[C@H]1N2C(=O)NCc1ccco1 do in these assays?
ALOX12 inh: inconclusive; PI5P4Ka inh: -20.6; Pol iota inh: -28.1%; POLK inh: inconclusive; POLH inh: 35.5µM*

What do the screens show for `O=C(Nc1ccc(Cl)c(Cl)c1)c1ccco1`?
ALOX12 inh: 65.7%; PI5P4Ka inh: 7.5; Pol iota inh: 145.6%; POLK inh: -11.6%; Pol beta inh: 4.6%; POLH inh: -25.2%

What do the screens show for `COc1ccc(N2C(=O)NC(=O)/C(=C/c3cccc(OC(=O)c4cccs4)c3)C2=O)cc1Cl`?
ALOX12 inh: 35.5µM*; PI5P4Ka inh: inconclusive; Pol iota inh: -16.7%; POLK inh: -0.2%; Pol beta inh: -9.8%; POLH inh: -12.1%

Results for C=C1C(=O)O[C@H]2[C@H]1[C@H](OC(=O)CC(=O)O[C@@H]1C[C@@H](C)[C@@H]3C=CC(=O)[C@@]3(C)[C@H]3OC(=O)C(=C)[C@H]13)C[C@@H](C)[C@H]1C=CC(=O)[C@]12C ?
ALOX12 inh: inconclusive; PI5P4Ka inh: -16.7; Pol iota inh: 50.1µM*; POLK inh: 79.4µM*; Pol beta inh: 50.1µM*; POLH inh: 20µM*

What do the screens show for `O=S(=O)(NC[C@H]1C[C@@H]2CCN1C[C@@H]2CN1CCc2ccccc2C1)c1ccc(Cl)cc1`?
ALOX12 inh: -6.7%
